The full data set covers some 8,800 targets. This sample favours those with a hit. About 0.5% of all pairs of compound and target were hits.
Assays:
Assay in all cases: log2 fold change, soluble protein after heating vs DMSO (PISA); higher = thermal stabilisation; K562 lysate, 10 uM; active = over 0.2 and 3.5 SD of the protein, either way, in both replicates (recomputed)
[1] = compound: C#Cc1cccc(Nc2ncnc3cc(OCCOC)c(OCCOC)cc23)c1 [erlotinib]
How it was run: (§1)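 Soluble protein was defined as the supernatant remaining after 21,000xg for 90 min, following pooling of heated aliquots and adjustment to 0.5% NP-40 at 4°C. Before that, crude K562 extract at 1 mg/mL protein in PBS pH 7.4 with 1 mM MgCl2 was treated with 10 μM compound for 30 min and heated for 3 min across 48°C-58°C. Quantification used TMTpro 16plex LC-MS/MS with channel sums equalised, and values are log-two fold changes in thermal stability relative to solvent controls from duplicates.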

[2] = compound: C/C(=N\NC(=O)C1=CC(=CC=C1)S(=O)(=O)N2CCOCC2)/C3=C(C=CC(=C3)Cl)O
How it was run: as §1

[3] = compound: C1=CC(=CC=C1C2=NC3=C(N2)C=C(C=C3)C(=O)N)OC4=CC=C(C=C4)Cl
How it was run: as §1

[4] = compound: C1=CC2=C(C=CC(=C2)/C=C\3/C(=O)NC(=NCC4=CC=CS4)S3)N=C1
How it was run: as §1

[5] = compound: C1=CC2=NC=CN=C2C=C1/C=C/3\C(=O)NC(=O)S3
How it was run: as §1

[6] = compound: C1=CC=C(C=C1)C2=NC(=C(N2)C3=CC=NC=C3)C4=CC(=C(C=C4)Cl)O
How it was run: as §1

[7] = compound: C1=CC=C2C(=C1)C3=NNC4=CC=CC(=C43)C2=O
How it was run: as §1

[8] = compound: C1CCN(C1)C(=O)NC2=CC=CC(=C2)NC3=NC=C(C(=N3)NCCC4=CN=CN4)Br
How it was run: as §1

[9] = compound: C1CN(CCC1(CC2=CC=C(C=C2)Cl)N)C3=NC=NC4=C3C=CN4
How it was run: as §1

[10] = compound: C1COCCN1CCN2C3=CC=CC=C3N=C2NC(=O)C4=CC(=CC=C4)[N+](=O)[O-] [IRAK-1-4 Inhibitor I]
How it was run: as §1

[11] = compound: C=CC(=O)N1CCC[C@@H](n2nc(-c3ccc(Oc4ccccc4)cc3)c3c(N)ncnc32)C1 [ibrutinib]
How it was run: as §1

[12] = compound: CC(=O)c1cnc2ccc(-c3cc(Cl)c(O)c(Cl)c3)nc2c1N[C@H]1CC[C@H](CN(C)C)CC1
How it was run: as §1

[13] = compound: CC(C)(C)Cn1c(N)nc2ccc(-c3[nH]c(C(C)(C)C)nc3-c3ccc(F)cc3)nc21 [ralimetinib]
How it was run: as §1

[14] = compound: CC(C)(O)CC(=O)NCCn1ccc2ncnc(Nc3ccc(Oc4cccc(C(F)(F)F)c4)c(Cl)c3)c21
How it was run: as §1

[15] = compound: CC(C)C1=C2N=C(C=C(N2N=C1)NCC3=CC=CC=C3)NCCCCCCN
How it was run: as §1

[16] = compound: CC1=C(C(CC(=O)N1)C2=CC=C(C=C2)C(F)(F)F)C(=O)NC3=C(C=C4C(=C3)C=NN4)F
How it was run: as §1

[17] = compound: CC1=C(C2=C(C=C1)C(=O)C3=CC=CC=C3N2CCCN)C
How it was run: as §1

[18] = compound: CC1=C(C=C(C=C1)NC(=O)C2=CC(=CC=C2)C(C)(C)C#N)NC3=CC4=C(C=C3)N=CN(C4=O)C
How it was run: as §1

[19] = compound: CC1=C(C=C(C=C1)NC(=O)C2=CC(=CC=C2)N(C)C)NC(=O)C3=CC=C(C=C3)O
How it was run: as §1

[20] = compound: CC1=CC=C(C=C1)SC2=C3C=C(SC3=CN=C2)C(=O)N
How it was run: as §1

Measured: log2 fold change

NQO1 (UniProt P15559)
Sequence of UniProt P15559 (P15559 whole entry, looked up): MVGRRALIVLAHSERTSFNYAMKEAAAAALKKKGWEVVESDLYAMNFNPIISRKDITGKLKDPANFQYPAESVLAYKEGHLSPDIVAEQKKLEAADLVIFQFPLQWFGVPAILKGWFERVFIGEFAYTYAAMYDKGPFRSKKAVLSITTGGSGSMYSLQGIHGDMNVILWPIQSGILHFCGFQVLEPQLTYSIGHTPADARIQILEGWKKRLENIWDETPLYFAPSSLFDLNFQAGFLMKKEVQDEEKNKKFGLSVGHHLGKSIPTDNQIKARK
inactive: [1] -0.033 | [2] 0.081 | [3] 0.055 | [4] -0.08 | [5] -0.02 | [6] -0.022 | [7] -0.192 | [8] 0.005 | [9] 0.006 | [10] -0.017 | [11] 0.009 | [12] -0.003 | [13] 0.033 | [14] 0.081 | [15] -0.009 | [16] 0.001 | [17] 0.159 | [18] 0.038 | [19] -0.025 | [20] 0.067

MRPS18A isoform 2 (UniProt Q9NVS2)
inactive: [1] 0.024 | [2] -0.038 | [3] 0.038 | [4] 0.112 | [5] -0.035 | [6] -0.053 | [7] -0.013 | [8] 0.009 | [9] 0.004 | [10] 0.015 | [11] -0.015 | [12] 0.006 | [13] -0.015 | [14] -0.002 | [15] -0.046 | [16] 0.034 | [17] -0.131 | [18] 0.016 | [19] 0.043 | [20] -0.003

NNMT (UniProt P40261)
inactive: [1] -0.015 | [2] 0.003 | [3] 0.045 | [4] -0.001 | [5] -0.003 | [6] 0.032 | [7] -0.019 | [8] -0.002 | [9] -0.006 | [10] -0.024 | [11] -0.026 | [12] -0.037 | [13] 0.011 | [14] -0.019 | [15] -0.05 | [16] -0.053 | [17] 0.026 | [18] 0.06 | [19] 0.016 | [20] -0.034

PBK (UniProt Q96KB5)
inactive: [1] 0.012 | [2] 0.026 | [3] -0.044 | [4] 0.014 | [5] -0.014 | [6] 0.008 | [7] -0.001 | [8] -0.007 | [9] -0.011 | [10] -0.007 | [11] 0.006 | [12] -0.007 | [13] 0.005 | [14] -0.005 | [15] 0.029 | [16] -0.008 | [17] 0.015 | [18] 0.006 | [19] -0.013 | [20] 0.019

NDUFS1 isoform 2 (UniProt P28331)
inactive: [1] -0.006 | [2] 0.033 | [3] -0.045 | [4] 0.025 | [5] 0.027 | [6] -0.033 | [7] -0.027 | [8] -0.052 | [9] 0.006 | [10] 0.006 | [11] -0.022 | [12] -0.009 | [13] 0.014 | [14] -0.049 | [15] -0.041 | [16] 0.01 | [17] 0.007 | [18] -0.045 | [19] 0.005 | [20] 0.005

NUSAP1 (UniProt Q9BXS6)
Sequence of UniProt Q9BXS6 (Q9BXS6 whole entry, looked up): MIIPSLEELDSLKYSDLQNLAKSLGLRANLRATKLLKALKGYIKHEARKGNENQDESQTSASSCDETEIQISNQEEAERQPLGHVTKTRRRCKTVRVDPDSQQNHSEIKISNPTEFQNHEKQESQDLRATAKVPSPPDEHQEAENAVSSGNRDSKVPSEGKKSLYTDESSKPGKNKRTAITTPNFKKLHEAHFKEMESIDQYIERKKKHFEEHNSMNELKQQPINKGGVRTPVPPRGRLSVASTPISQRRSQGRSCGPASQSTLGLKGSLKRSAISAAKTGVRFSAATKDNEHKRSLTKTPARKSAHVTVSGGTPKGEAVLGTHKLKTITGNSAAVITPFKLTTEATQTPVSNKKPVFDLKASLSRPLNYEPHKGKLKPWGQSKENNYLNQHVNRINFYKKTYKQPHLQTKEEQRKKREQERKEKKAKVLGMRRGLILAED
inactive: [1] -0.011 | [2] -0.466 | [3] 0.025 | [4] -0.008 | [5] -0.033 | [6] 0.008 | [7] 0.035 | [8] 0.012 | [9] 0.001 | [10] -0.005 | [11] -0.003 | [12] -0.022 | [13] 0.023 | [14] -0.014 | [15] -0.006 | [16] -0.02 | [17] -0.017 | [18] -0.004 | [19] 0.016 | [20] -0.023

NUP205 (UniProt Q92621)
inactive: [1] 0.03 | [2] -0.022 | [3] -0.018 | [4] 0.049 | [5] -0.008 | [6] -0.013 | [7] -0.06 | [8] -0.009 | [9] 0.035 | [10] 0.005 | [11] 0.015 | [12] 0.026 | [13] 0.026 | [14] -0.006 | [15] -0.036 | [16] 0.003 | [17] 0.022 | [18] 0.026 | [19] 0.017 | [20] 0.008

NF1 (UniProt P21359)
Sequence of UniProt P21359 (P21359 whole entry, looked up): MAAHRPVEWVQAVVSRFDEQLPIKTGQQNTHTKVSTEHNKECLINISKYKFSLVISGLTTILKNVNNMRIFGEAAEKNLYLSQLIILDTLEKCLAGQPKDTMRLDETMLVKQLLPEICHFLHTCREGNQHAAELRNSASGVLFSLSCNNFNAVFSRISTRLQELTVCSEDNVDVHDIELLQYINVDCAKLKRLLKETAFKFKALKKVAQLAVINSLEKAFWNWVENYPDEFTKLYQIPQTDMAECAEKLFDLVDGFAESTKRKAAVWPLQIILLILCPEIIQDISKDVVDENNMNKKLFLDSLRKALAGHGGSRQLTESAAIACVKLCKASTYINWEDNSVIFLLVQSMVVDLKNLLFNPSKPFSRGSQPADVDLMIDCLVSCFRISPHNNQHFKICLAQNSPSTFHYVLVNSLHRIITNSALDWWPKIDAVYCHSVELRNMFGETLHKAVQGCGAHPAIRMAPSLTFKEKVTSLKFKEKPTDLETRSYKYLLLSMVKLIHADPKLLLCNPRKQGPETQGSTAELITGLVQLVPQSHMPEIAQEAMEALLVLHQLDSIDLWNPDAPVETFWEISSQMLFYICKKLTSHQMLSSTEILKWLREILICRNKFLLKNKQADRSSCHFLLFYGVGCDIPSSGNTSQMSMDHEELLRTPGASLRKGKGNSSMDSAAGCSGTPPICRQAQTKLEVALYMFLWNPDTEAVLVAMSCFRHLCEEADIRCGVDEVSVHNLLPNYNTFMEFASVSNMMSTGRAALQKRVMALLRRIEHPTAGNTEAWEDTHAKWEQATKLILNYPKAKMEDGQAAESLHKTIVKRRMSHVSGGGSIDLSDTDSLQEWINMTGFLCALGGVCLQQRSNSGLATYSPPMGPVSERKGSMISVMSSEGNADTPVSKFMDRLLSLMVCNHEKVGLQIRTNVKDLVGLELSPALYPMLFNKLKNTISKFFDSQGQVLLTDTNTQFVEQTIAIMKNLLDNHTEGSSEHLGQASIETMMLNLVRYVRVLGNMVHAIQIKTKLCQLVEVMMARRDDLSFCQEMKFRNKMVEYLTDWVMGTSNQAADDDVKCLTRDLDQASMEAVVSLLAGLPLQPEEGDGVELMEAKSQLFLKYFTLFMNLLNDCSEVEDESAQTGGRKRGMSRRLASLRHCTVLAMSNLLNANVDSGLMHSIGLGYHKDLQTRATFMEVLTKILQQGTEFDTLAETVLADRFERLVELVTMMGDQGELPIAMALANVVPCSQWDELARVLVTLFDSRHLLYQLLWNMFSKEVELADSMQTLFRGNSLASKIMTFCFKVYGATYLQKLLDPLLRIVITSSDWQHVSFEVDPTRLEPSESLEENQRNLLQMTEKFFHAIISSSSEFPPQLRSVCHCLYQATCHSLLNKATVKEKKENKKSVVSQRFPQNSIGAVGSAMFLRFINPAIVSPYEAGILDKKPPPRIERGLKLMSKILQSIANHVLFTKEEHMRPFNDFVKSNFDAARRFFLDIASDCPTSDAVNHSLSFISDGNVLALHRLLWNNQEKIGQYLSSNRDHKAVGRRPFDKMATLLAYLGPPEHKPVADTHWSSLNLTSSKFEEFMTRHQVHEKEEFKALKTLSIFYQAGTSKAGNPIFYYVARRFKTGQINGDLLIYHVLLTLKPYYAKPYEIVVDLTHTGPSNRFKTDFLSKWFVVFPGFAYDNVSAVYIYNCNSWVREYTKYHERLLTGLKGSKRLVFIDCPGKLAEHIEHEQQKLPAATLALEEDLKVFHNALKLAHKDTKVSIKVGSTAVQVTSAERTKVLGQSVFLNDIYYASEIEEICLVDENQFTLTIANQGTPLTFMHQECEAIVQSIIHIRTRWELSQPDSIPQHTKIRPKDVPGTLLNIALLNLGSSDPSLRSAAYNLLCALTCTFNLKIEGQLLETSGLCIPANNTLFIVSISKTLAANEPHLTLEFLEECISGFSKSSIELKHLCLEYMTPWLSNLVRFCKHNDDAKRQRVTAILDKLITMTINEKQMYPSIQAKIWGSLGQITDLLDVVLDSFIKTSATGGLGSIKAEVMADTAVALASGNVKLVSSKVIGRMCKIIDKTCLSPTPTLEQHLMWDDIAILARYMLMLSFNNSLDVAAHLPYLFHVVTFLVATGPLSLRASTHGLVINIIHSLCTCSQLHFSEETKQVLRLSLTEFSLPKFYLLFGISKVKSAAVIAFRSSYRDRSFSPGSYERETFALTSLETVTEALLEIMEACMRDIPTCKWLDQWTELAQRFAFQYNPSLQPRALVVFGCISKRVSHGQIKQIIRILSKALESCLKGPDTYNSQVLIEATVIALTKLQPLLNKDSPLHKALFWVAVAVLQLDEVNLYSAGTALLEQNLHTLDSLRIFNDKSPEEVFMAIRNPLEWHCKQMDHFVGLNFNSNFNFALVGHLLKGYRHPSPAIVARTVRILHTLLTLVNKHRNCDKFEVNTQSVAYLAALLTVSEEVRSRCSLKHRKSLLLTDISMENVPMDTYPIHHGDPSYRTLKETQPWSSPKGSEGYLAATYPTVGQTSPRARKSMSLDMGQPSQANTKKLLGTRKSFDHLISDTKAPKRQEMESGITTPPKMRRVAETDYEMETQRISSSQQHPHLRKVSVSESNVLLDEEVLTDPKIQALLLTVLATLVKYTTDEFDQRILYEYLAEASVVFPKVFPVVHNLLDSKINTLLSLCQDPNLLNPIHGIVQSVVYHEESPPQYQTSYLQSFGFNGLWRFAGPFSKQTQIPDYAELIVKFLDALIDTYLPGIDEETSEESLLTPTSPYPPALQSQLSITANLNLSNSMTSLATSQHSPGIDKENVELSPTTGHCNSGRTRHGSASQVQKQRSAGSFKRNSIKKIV
inactive: [1] 0.072 | [2] -0.031 | [3] -0.02 | [4] -0.056 | [5] -0.008 | [6] -0.003 | [7] -0.089 | [8] 0.017 | [9] 0 | [10] 0.023 | [11] 0.018 | [12] 0.02 | [13] 0.07 | [14] -0.03 | [15] -0.009 | [16] 0.004 | [17] -0.02 | [18] 0.041 | [19] 0.007 | [20] -0.032

MTA2 (UniProt O94776)
inactive: [1] -0.025 | [2] -0.017 | [3] 0.019 | [4] 0.013 | [5] -0.012 | [6] -0.015 | [7] -0.023 | [8] -0.007 | [9] 0.021 | [10] -0.005 | [11] -0.014 | [12] -0.023 | [13] 0.03 | [14] 0.021 | [15] 0.032 | [16] 0.011 | [17] 0.018 | [18] -0.008 | [19] 0.043 | [20] -0.009

MTA3 (UniProt Q9BTC8)
inactive: [1] 0.025 | [2] -0.051 | [3] 0.02 | [4] -0.022 | [5] -0.078 | [6] -0.046 | [7] 0 | [8] 0.004 | [9] 0.025 | [10] 0.012 | [11] -0.048 | [12] -0.023 | [13] 0.009 | [14] 0.062 | [15] 0.01 | [16] -0.047 | [17] 0.031 | [18] -0.053 | [19] -0.052 | [20] -0.018

NAA38 isoform 2 (UniProt Q9BRA0)
Sequence of UniProt Q9BRA0 (Q9BRA0 whole entry, looked up): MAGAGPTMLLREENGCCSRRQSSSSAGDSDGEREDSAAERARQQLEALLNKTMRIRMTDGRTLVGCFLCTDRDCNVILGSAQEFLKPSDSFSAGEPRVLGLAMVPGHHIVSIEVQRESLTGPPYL
inactive: [1] 0.049 | [2] -0.065 | [3] 0.013 | [4] 0.019 | [5] -0.045 | [6] -0.055 | [7] 0.008 | [8] -0.052 | [9] 0.008 | [10] 0.031 | [11] 0.015 | [12] -0.012 | [13] -0.02 | [14] -0.015 | [15] -0.014 | [16] 0.052 | [17] -0.017 | [18] -0.028 | [19] 0.022 | [20] -0.029

NCK1 (UniProt P16333)
inactive: [1] 0.02 | [2] 0.036 | [3] 0.04 | [4] -0.007 | [5] -0.01 | [6] -0.009 | [7] -0.072 | [8] -0.024 | [9] 0.049 | [10] 0.002 | [11] 0.025 | [12] -0.029 | [13] 0.003 | [14] 0.01 | [15] -0.016 | [16] 0.028 | [17] 0.002 | [18] -0.005 | [19] 0.029 | [20] 0

MSH6 (UniProt P52701)
Sequence of UniProt P52701 (P52701 whole entry, looked up): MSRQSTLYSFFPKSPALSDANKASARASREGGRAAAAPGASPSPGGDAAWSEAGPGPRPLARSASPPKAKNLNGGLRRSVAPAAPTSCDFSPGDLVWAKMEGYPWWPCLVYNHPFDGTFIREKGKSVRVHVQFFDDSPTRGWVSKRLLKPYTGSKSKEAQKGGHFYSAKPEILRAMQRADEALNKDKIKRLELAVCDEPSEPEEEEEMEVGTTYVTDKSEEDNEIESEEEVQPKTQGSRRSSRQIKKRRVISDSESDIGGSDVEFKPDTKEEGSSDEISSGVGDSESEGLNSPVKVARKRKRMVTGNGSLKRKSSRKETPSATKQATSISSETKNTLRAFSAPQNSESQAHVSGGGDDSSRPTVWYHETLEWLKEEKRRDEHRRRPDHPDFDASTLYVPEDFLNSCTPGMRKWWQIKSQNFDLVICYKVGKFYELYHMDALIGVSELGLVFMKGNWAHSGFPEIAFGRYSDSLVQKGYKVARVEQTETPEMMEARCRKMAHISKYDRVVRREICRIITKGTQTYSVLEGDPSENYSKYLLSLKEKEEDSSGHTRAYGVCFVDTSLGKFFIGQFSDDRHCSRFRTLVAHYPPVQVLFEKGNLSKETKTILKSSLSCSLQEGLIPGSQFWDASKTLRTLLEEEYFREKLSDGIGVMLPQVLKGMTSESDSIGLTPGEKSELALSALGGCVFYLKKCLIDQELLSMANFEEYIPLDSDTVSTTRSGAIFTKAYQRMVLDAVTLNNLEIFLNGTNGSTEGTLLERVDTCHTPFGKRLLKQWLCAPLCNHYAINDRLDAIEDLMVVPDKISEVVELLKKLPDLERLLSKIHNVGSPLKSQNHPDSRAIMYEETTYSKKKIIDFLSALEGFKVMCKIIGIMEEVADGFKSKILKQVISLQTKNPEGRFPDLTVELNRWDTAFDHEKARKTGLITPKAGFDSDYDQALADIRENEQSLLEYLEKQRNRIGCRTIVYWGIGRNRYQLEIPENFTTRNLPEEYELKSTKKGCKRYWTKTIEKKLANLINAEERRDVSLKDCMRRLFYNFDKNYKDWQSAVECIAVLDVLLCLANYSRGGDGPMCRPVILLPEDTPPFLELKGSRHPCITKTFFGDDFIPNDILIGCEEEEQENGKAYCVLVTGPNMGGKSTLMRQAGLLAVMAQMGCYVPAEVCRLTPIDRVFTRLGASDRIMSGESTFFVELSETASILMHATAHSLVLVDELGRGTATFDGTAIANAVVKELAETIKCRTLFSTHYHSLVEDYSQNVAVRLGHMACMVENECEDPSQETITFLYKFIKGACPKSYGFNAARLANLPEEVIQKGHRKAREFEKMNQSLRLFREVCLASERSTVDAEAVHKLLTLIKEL
inactive: [1] 0.011 | [2] 0.03 | [3] -0.023 | [4] 0.031 | [5] 0.041 | [6] 0.008 | [7] -0.025 | [8] 0 | [9] -0.014 | [10] -0.008 | [11] 0.001 | [12] 0.022 | [13] 0.024 | [14] 0.003 | [15] 0.027 | [16] -0.01 | [17] -0.01 | [18] -0.002 | [19] 0.057 | [20] 0.003

NAA30 (UniProt Q147X3)
inactive: [1] 0.015 | [2] -0.027 | [3] 0.061 | [4] 0.026 | [5] -0.007 | [6] -0.046 | [7] -0.038 | [8] -0.088 | [9] -0.031 | [10] 0.085 | [11] 0.013 | [12] -0.017 | [13] 0.057 | [14] -0.037 | [15] -0.018 | [16] 0.084 | [17] -0.024 | [18] -0.045 | [19] 0.004 | [20] 0.046

NNT (UniProt Q13423)
inactive: [1] -0.027 | [2] 0.013 | [3] -0.014 | [4] -0.012 | [5] -0.006 | [6] -0.008 | [7] -0.033 | [8] 0 | [9] 0.031 | [10] -0.026 | [11] 0.012 | [12] -0.016 | [13] -0.095 | [14] -0.01 | [15] -0.05 | [16] -0.011 | [17] -0.019 | [18] -0.007 | [19] 0.01 | [20] -0.009

PAN2 isoform 2 (UniProt Q504Q3)
inactive: [1] 0 | [2] -0.007 | [3] -0.015 | [4] -0.005 | [5] 0.052 | [6] 0.03 | [7] 0 | [8] -0.017 | [9] -0.031 | [10] 0.006 | [11] -0.141 | [12] 0.036 | [13] 0.022 | [14] -0.022 | [15] -0.025 | [16] 0.022 | [17] 0.015 | [18] 0.012 | [19] -0.038 | [20] 0.027

— the supplement of paper PMC10849652
